Test results published in the supplement of paper PMC10849652.
The full data set covers some 7,900 targets. This sample favours those with a hit. About 0.6% of all pairs of compound and target were hits. Values without a mark were called inactive.

Columns and labels:
Experiment in all cases: log2 fold change, soluble protein after heating vs DMSO (PISA); higher = thermal stabilisation; K562 cells, 10 uM, 30 min; active = over 0.2 and 3.5 SD of the protein, either way, in both replicates (recomputed)
saracatinib = compound: CN1CCN(CCOc2cc(OC3CCOCC3)c3c(Nc4c(Cl)ccc5c4OCO5)ncnc3c2)CC1 [saracatinib]
Summary of the method: (§1)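 K562 cells at 2×10^6 cells/mL were treated for 30 min with 10 μM compound, and aliquots were heated for 3 min over 48°C-58°C before pooling. Extraction used PBS with 0.5% NP-40 at 4°C, and soluble protein was the supernatant after 21,000xg for 90 min, measured by TMTpro 16plex LC-MS/MS with channel sums equalised. Thermal stability values, relative to control samples and from duplicates, are log2 fold changes.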

sotrastaurin = compound: CN1CCN(c2nc(C3=C(c4c[nH]c5ccccc45)C(=O)NC3=O)c3ccccc3n2)CC1 [sotrastaurin]
Summary of the method: as §1

alvocidib = compound: CN1CC[C@H](c2c(O)cc(O)c3c(=O)cc(-c4ccccc4Cl)oc23)[C@H](O)C1 [alvocidib]
Summary of the method: as §1

[1] = compound: CNC(=O)C1=CC=CC=C1NC2=NC(=NC=C2Cl)NC3=C(C=C(C=C3)N4CCOCC4)OC
Summary of the method: as §1

defactinib = compound: CNC(=O)c1ccc(Nc2ncc(C(F)(F)F)c(NCc3nccnc3N(C)S(C)(=O)=O)n2)cc1 [defactinib]
Summary of the method: as §1

rucaparib = compound: CNCc1ccc(-c2[nH]c3cc(F)cc4c3c2CCNC4=O)cc1 [rucaparib]
Summary of the method: as §1

[2] = compound: CNc1nc(-c2ccc3c(N)n[nH]c3c2)cc(N2C[C@@H](C(=O)NC3CCCCC3)CC[C@H]2C)n1
Summary of the method: as §1

encorafenib = compound: COC(=O)N[C@@H](C)CNc1nccc(-c2cn(C(C)C)nc2-c2cc(Cl)cc(NS(C)(=O)=O)c2F)n1 [encorafenib]
Summary of the method: as §1

[3] = compound: COC(=O)[C@H](CCSC)NC(=O)C1=C(C=C(C=C1)NC[C@H](CS)N)C2=CC=CC=C2
Summary of the method: as §1

Tubastatin A = compound: CN1CCc2c(c3ccccc3n2Cc2ccc(C(=O)NO)cc2)C1 [Tubastatin A]
Summary of the method: as §1

Chain of UniProt Q9Y613 (Q9Y613 whole entry, looked up): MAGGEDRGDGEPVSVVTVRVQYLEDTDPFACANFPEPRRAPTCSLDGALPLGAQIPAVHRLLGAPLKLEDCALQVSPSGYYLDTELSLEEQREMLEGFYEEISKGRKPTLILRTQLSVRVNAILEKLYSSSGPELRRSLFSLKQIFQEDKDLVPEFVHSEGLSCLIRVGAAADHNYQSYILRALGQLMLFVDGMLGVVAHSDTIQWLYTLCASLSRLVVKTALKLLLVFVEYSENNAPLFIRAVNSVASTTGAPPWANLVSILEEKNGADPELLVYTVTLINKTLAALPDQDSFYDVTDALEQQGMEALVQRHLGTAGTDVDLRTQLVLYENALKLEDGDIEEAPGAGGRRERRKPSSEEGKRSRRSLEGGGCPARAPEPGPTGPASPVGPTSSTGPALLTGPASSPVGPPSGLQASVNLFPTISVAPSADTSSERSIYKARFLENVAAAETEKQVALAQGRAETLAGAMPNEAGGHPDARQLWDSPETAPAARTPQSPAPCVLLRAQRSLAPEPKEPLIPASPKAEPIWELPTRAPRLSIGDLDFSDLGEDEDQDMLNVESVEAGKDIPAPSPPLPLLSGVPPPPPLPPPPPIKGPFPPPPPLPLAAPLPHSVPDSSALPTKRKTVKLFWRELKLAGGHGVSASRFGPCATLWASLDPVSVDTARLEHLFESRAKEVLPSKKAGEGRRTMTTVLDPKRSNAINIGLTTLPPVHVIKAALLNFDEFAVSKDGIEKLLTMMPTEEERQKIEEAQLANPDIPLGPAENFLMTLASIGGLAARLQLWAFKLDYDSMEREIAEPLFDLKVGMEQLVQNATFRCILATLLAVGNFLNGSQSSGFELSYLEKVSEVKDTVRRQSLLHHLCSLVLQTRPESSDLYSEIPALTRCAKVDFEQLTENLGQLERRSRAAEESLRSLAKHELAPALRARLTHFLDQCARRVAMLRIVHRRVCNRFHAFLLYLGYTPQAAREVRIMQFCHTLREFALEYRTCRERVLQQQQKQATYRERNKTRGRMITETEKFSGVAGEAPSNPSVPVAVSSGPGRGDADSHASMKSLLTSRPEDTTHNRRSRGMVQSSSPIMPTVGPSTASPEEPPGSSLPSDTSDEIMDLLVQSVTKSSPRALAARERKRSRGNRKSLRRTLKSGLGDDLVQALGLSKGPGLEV
Chain of UniProt Q9UK97 (Q9UK97 whole entry, looked up): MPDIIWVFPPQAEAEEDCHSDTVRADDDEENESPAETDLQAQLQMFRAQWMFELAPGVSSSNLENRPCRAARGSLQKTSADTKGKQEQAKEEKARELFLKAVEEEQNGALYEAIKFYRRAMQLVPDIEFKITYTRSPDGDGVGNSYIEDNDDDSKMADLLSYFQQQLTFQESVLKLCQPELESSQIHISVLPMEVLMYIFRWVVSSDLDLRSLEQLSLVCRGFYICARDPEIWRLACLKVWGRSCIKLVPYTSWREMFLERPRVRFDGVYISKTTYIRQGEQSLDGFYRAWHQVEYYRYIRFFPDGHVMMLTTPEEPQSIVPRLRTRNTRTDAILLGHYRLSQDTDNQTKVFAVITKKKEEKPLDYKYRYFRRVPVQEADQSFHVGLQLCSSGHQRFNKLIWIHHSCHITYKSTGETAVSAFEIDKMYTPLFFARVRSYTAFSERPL
Chain of UniProt P01344 (P01344 whole entry, looked up): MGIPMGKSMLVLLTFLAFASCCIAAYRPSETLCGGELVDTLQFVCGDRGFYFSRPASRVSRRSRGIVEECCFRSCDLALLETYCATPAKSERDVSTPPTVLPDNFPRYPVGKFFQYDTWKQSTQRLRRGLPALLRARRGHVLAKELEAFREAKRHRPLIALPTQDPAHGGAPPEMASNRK
Chain of UniProt P55084 (P55084 whole entry, looked up): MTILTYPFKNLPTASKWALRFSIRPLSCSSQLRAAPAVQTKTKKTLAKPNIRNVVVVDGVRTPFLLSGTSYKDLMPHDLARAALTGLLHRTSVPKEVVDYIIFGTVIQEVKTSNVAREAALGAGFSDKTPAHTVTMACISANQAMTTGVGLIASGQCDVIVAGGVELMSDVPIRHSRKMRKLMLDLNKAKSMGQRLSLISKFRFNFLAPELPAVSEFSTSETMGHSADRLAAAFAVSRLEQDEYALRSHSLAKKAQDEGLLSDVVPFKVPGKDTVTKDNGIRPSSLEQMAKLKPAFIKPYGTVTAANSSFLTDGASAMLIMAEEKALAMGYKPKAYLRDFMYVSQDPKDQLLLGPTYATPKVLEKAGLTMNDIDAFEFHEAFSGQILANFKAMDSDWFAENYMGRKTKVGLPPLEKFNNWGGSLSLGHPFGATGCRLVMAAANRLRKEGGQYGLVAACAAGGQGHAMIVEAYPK
Chain of UniProt Q53T59 (Q53T59 whole entry, looked up): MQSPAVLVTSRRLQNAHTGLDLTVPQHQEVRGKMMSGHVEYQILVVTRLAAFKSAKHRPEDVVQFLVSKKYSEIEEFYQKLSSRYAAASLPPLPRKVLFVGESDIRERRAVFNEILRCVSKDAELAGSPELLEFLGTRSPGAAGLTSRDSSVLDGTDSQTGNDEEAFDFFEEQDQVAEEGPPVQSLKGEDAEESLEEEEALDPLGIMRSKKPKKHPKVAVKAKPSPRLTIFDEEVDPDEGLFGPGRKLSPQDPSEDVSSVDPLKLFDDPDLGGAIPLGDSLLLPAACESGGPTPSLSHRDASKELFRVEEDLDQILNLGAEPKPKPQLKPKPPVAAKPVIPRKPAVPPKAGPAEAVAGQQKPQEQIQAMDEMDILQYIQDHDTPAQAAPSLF
Chain of UniProt Q00688 (Q00688 whole entry, looked up): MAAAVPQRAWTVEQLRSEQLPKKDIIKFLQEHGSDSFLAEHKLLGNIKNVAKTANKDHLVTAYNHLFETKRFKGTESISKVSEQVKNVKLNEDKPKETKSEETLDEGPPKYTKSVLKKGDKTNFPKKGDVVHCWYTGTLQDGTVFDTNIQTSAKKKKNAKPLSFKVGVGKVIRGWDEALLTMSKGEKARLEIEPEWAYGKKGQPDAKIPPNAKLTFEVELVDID
Chain of UniProt Q4ZG55 (Q4ZG55 whole entry, looked up): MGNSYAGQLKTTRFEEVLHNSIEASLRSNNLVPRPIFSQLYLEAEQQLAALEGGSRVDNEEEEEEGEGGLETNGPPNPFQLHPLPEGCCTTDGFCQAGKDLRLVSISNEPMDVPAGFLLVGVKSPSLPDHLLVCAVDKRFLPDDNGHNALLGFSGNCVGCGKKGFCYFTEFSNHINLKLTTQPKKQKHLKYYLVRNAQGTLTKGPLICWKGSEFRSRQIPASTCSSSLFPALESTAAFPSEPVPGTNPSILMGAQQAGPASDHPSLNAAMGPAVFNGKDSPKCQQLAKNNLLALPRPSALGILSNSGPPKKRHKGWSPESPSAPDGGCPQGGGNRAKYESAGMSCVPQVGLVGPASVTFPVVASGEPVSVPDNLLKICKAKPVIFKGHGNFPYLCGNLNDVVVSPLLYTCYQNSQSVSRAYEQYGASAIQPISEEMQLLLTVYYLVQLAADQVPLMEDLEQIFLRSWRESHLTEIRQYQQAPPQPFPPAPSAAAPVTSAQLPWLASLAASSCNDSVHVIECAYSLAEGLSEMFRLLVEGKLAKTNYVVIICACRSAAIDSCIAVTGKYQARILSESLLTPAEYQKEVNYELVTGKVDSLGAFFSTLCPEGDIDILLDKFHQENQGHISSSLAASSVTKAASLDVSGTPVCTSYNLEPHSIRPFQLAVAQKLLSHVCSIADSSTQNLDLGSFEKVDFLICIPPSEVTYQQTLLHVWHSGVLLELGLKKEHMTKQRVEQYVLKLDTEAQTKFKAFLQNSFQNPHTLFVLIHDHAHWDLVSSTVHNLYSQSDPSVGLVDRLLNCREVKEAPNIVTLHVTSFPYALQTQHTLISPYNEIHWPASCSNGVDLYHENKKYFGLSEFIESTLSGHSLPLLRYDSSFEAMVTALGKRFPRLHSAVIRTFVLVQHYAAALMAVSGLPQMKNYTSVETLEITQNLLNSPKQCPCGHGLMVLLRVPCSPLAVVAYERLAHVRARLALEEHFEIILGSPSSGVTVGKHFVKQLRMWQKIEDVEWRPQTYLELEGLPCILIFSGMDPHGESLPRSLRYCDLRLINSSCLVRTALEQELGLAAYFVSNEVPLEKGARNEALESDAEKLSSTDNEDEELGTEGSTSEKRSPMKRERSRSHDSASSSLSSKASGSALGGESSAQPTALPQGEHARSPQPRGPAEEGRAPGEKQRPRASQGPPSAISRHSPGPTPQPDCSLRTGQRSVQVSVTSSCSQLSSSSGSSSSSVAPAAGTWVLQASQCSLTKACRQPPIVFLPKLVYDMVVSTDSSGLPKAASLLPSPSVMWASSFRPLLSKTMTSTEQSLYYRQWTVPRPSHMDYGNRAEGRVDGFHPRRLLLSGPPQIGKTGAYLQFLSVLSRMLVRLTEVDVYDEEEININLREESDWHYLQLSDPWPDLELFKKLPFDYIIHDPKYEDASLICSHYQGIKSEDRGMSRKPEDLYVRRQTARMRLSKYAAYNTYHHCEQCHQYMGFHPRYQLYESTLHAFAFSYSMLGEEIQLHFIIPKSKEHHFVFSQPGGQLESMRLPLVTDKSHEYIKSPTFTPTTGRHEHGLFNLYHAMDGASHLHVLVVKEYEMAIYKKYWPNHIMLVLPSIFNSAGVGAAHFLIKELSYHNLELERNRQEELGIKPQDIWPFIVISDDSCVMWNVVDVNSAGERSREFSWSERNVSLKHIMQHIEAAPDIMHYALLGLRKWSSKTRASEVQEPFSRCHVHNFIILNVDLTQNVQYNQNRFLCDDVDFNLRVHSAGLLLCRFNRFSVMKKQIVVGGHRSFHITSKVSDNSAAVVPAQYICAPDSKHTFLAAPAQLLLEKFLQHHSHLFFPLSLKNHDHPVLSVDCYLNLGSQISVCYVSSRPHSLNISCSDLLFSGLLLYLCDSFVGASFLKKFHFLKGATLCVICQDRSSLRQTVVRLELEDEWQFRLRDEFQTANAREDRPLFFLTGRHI
Chain of UniProt Q9Y324 (Q9Y324 whole entry, looked up): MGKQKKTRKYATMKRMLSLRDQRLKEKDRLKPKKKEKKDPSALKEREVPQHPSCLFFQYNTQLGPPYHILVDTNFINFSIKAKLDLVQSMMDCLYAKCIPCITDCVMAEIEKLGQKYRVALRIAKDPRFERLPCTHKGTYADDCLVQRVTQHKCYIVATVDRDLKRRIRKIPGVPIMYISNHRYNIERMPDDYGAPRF

| Target | log2 fold change (saracatinib) | log2 fold change (sotrastaurin) | log2 fold change (alvocidib) | log2 fold change [1] | log2 fold change (defactinib) | log2 fold change (rucaparib) | log2 fold change [2] | log2 fold change (encorafenib) | log2 fold change [3] | log2 fold change (Tubastatin A) |
| --- | --- | --- | --- | --- | --- | --- | --- | --- | --- | --- |
| FHOD1 (UniProt Q9Y613) | -0.143 | -0.112 | 0.292 | -0.027 | -0.042 | 0.442 | 0.101 | 0.187 | 0.049 | – |
| HNRNPK isoform 3 (UniProt P61978) | 0.04 | 0.059 | – | -0.05 | 0.096 | 0.032 | -0.035 | -0.041 | -0.028 | 0.034 |
| ICMT (UniProt O60725) | -0.105 | 0.025 | – | 0.061 | -0.034 | 0.037 | 0.235 | -0.144 | 0.062 | -0.065 |
| IGF2 isoform 3 (UniProt P01344) | 0.148 | – | – | -0.033 | 0.007 | – | -0.105 | – | 0.006 | – |
| GPD1 (UniProt P21695) | -0.005 | 0.065 | 0.131 | -0.298 | -0.072 | – | 0.05 | – | 0.016 | -0.027 |
| FAT2 (UniProt Q9NYQ8) | -0.243 | – | 0.083 | -0.206 | 0.011 | -0.007 | 0.021 | 0.094 | 0.001 | 0.144 |
| GOLGA8R (UniProt I6L899) | -0.126 | – | 0.018 | -0.148 | -0.197 | 0.189 | 0.246 | -0.098 | -0.086 | 0.253 |
| HS1BP3 (UniProt Q53T59) | 0.107 | -0.078 | -0.275 | -0.005 | -0.066 | -0.038 | 0.371 (active) | 0.037 | -0.175 | – |
| HDAC7 isoform 5 (UniProt Q8WUI4) | -0.04 | -0.048 | -0.185 | -0.2 | -0.011 | -0.033 | 0 | -0.016 | 0.012 | – |
| FCF1 (UniProt Q9Y324) | -0.111 | -0.116 | – | – | 0.26 | 0.187 | 0.2 | 0.121 | -0.044 | 0.07 |
| GBE1 (UniProt Q04446) | -0.252 | – | -0.084 | -0.027 | -0.195 | -0.132 | 0.076 | 0.062 | -0.034 | 0.055 |
| FAT1 (UniProt Q14517) | -0.085 | -0.072 | 0.021 | -0.041 | -0.05 | – | -0.094 | – | -0.087 | -0.031 |
| GOLGA6B (UniProt A6NDN3) | – | 0.068 | – | -0.066 | -0.211 | – | – | – | -0.475 | – |
| GPNMB (UniProt Q14956) | – | – | – | -0.221 | – | 0.007 | – | -0.25 | – | – |
| GNL3 (UniProt Q9BVP2) | -0.124 | 0.03 | 0.145 | – | 0.005 | -0.052 | 0.044 | -0.065 | 0.015 | 0.304 |
| FIZ1 (UniProt Q96SL8) | 0.149 | 0 | 0.141 | – | 0.06 | -0.012 | -0.095 | 0.069 | 0.108 | – |
| FKBP3 (UniProt Q00688) | -0.006 | 0 | -0.004 | 0 | -0.024 | -0.052 | 0.01 | 0.012 | 0.033 | 0.017 |
| GREB1 (UniProt Q4ZG55) | – | -0.175 | 0.123 | -0.113 | -0.008 | – | – | – | -0.112 | 0.264 |
| HADHB (UniProt P55084) | -0.111 | 0.011 | -0.283 | 0.064 | -0.18 | 0.131 | 0.62 (active) | 0.001 | -0.223 | 0.027 |
| GOPC (UniProt Q9HD26) | -0.147 | 0.01 | 0.065 | 0.216 | 0.033 | – | 0.164 | – | -0.229 | 0.177 |
| HNRNPUL1 (UniProt M0R247) | -0.327 | 0.128 | 0.326 | -0.145 | – | 0.09 | -0.431 | -0.086 | – | -0.054 |
| FMR1 (UniProt Q06787) | – | -0.105 | 0.046 | 0.006 | – | 0.19 | – | 0.04 | – | – |
| GSE1 (UniProt Q14687) | -0.077 | – | -0.186 | – | 0.027 | – | -0.014 | – | -0.498 (active) | – |
| HSPA2 (UniProt P54652) | – | 0.038 | – | 0.809 (active) | – | – | – | – | – | – |
| FBXO9 (UniProt Q9UK97) | -0.024 | – | -0.018 | 0.141 | 0.052 | 0.055 | -0.014 | 0.152 | -0.037 | -0.003 |
| FUNDC1 (UniProt Q8IVP5) | – | 0.049 | – | – | – | – | – | – | – | – |
